Measurements from PubChem BioAssay (NCATS).
Inconclusive results are not listed. Calls of active or inactive are those of the source. Calls follow the shape of the dose curve; as a rule, active = well fitted curve in the direction sought with a large enough effect; inconclusive = small, poorly fitted or top-dose-only effect, or another doubt; inactive = no such curve, though single readings can be large; an effect the other way counts as inactive or inconclusive.

Key:
[1] = biological target: Rap guanine nucleotide exchange factor 3 (Homo sapiens) (UniProt O95398); assay: Confirmatory qHTS for agonist of cAMP-regulated guanine nucleotide exchange factor 3 (EPAC1) (AID 1645881);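 also: EPAC1 catalysed release of BODIPY-GDP from Rap1B seen as fluorescence loss; 100% = effect of cAMP agonist control; nearly all actives have a fitted effect of over 75% in size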
[2] = biological target: Rap guanine nucleotide exchange factor 4 (Homo sapiens) (UniProt Q8WZA2); assay: Confirmatory qHTS for agonist of cAMP-regulated guanine nucleotide exchange factor 4 (EPAC2) (AID 1645884);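 also: nucleotide exchange releases bodipy-GDP from Rap1 and this lowers its fluorescence; % is scaled to controls: 0 for no effect and ±100 for the full control effect; nearly all actives have a fitted effect of over 65% in size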
[3] = biological target: Rap guanine nucleotide exchange factor 4 (Homo sapiens) (UniProt Q8WZA2); assay: Confirmatory qHTS for antagonist of cAMP-regulated guanine nucleotide exchange factor 4 (EPAC2) (AID 1645885); also: nearly all actives have a fitted effect of over 25% in size; also: potency is read from the fitted curve at half-maximal effect; as to activity change, negative = inhibition: % is scaled to controls: 0 for no effect and ±100 for the full control effect
[4] = biological target: Rap guanine nucleotide exchange factor 3 (Homo sapiens) (UniProt O95398); assay: Counterscreen qHTS for antagonist of cAMP-regulated guanine nucleotide exchange factor 3 (EPAC1) (AID 1645888); also: potency is read from the fitted curve at half-maximal effect;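 as to activity change, negative = inhibition: fluorescence loss as bound BODIPY-GDP is released from Rap1B; % of control where 0% means no effect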
How it was run: (§1)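 Measured: fluorescence of BODIPY-GDP bound to Rap1B, which falls as exchange proceeds. Conditions include 50 uM competing GDP, 5 and 30 min reads, and a later cAMP challenge for antagonist detection.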

[5] = biological target: Rap guanine nucleotide exchange factor 3 (Homo sapiens) (UniProt O95398); assay: Counterscreen qHTS for agonist of cAMP-regulated guanine nucleotide exchange factor 3 (EPAC1) (AID 1645889); also: % of control where 0% means no effect; nearly all actives have a fitted effect of over 40% in size
How it was run: as §1

[6] = biological target: Cytochrome P450 3A4 (Homo sapiens) (UniProt P08684); assay: qHTS Assay for Inhibitors and Substrates of Cytochrome P450 3A4 (AID 884); also: series mostly up to about 57 µM; % is scaled to controls: 0 for no effect and ±100 for the full control effect; nearly all actives have a fitted effect of over 50% in size
How it was run: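 Luminescent readout of luciferin produced by CYP3A4 (20 nM) dealkylation of Luciferin-PPXE, 25 uM (its KM). NADPH-driven reaction ran 60 min at RT after 10 min compound preincubation; data scaled to 57 uM ketoconazole as 100% inhibition.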

[7] = Confirmation and Secondary Assay for Modulators of Hemoglobin Beta Chain Splicing at IVS2 654 locus (AID 910);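 also: per-well total GFP intensity by laser scanning cytometry after 2-day treatment; % of control where 0% means no effect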
How it was run: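 HeLa cells stably carrying EGFP interrupted by mutant beta-globin IVS2-654 intron (CMV-driven) were treated with compound for 2 days at 37C; corrected splicing was scored as total peak GFP intensity per well (488 nm excitation, 500-520 nm emission).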

[8] = Confirmation and Secondary Assay for Modulators of Hemoglobin Beta Chain Splicing at IVS2 705 locus (AID 930);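 also: HeLa cells stably expressing the EGFP-705 splicing reporter; series mostly up to about 46 µM; % of control where 0% means no effect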
How it was run: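 Restored EGFP fluorescence after 2-day compound exposure reports splicing correction in IVS2-705 EGFP reporter HeLa cells; positive control was 500 nM splice-blocking PNA oligo. Signal measured as well total peak GFP intensity (488 nm excitation).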

[9] = biological target: Ubiquitin carboxyl-terminal hydrolase 1 (Homo sapiens) (UniProt O94782); assay: Inhibitors of USP1/UAF1: Pilot qHTS (AID 504865);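 also: rhodamine fluorescence freed from ubiquitin-rhodamine substrate followed over time; top concentration of the series differs between compounds; % is scaled to controls: 0 for no effect and ±100 for the full control effect; nearly all actives have a fitted effect of over 35% in size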
How it was run: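 USP1/UAF1 complex at 1 nM preincubated 15 min at room temperature with compound, then Ub-Rho substrate added at 150 nM final. Fluorescence (480/540 nm) read kinetically in 50 mM HEPES pH 7.8, 0.5 mM EDTA, 1 mM TCEP, 0.1 mg/ml BSA, 0.01% Tween-20.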

Rap guanine nucleotide exchange factor 3 (Homo sapiens), sequence (O95398 whole entry, looked up): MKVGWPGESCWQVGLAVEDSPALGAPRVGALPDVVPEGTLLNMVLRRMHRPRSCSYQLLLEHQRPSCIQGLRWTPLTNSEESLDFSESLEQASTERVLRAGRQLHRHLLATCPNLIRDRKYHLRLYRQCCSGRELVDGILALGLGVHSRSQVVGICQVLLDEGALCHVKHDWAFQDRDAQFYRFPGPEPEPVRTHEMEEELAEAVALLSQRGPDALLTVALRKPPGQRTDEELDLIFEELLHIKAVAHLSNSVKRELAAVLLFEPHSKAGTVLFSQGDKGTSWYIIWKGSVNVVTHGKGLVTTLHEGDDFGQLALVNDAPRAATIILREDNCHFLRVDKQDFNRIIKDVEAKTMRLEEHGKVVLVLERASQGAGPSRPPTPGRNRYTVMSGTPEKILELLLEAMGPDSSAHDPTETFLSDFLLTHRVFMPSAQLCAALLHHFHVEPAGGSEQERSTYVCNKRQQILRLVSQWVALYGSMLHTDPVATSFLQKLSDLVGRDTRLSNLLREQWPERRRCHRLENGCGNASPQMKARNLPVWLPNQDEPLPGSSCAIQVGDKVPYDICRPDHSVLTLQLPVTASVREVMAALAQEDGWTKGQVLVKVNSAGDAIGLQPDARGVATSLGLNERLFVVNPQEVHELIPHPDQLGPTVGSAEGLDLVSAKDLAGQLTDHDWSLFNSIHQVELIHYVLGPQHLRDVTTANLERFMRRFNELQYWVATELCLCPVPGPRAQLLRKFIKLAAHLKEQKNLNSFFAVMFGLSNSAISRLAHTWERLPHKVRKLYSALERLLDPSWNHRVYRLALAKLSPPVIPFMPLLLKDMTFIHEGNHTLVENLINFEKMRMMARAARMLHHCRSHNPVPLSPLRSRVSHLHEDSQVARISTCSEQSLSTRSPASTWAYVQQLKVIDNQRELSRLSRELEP
Rap guanine nucleotide exchange factor 4 (Homo sapiens), sequence (Q8WZA2 whole entry, looked up): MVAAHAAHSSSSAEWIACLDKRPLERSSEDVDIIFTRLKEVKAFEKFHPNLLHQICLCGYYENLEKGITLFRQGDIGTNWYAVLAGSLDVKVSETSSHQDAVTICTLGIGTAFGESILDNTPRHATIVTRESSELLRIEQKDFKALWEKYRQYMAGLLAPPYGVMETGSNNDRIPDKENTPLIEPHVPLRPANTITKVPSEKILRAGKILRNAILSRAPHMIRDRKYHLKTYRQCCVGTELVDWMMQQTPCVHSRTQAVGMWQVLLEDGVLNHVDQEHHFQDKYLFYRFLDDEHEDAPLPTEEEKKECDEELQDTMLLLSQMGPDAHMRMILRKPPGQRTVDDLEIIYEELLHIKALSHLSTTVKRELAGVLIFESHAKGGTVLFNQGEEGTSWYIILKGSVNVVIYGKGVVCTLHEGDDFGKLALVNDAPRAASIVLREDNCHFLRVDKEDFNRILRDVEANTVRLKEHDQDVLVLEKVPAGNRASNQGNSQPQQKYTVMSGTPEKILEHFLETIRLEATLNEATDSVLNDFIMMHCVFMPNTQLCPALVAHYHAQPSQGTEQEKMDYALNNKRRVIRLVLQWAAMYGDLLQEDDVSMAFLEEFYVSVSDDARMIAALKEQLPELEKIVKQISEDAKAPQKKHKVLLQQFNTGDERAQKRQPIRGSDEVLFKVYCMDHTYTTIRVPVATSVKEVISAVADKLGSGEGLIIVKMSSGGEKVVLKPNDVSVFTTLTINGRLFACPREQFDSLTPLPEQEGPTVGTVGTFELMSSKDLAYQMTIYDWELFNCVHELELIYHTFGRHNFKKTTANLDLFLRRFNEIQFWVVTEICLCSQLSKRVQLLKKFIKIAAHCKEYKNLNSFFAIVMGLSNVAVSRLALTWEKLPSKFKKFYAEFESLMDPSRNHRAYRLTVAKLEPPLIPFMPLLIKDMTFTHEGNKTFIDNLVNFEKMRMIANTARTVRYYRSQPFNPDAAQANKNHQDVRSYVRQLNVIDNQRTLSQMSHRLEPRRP
Cytochrome P450 3A4 (Homo sapiens), sequence (P08684 whole entry, looked up): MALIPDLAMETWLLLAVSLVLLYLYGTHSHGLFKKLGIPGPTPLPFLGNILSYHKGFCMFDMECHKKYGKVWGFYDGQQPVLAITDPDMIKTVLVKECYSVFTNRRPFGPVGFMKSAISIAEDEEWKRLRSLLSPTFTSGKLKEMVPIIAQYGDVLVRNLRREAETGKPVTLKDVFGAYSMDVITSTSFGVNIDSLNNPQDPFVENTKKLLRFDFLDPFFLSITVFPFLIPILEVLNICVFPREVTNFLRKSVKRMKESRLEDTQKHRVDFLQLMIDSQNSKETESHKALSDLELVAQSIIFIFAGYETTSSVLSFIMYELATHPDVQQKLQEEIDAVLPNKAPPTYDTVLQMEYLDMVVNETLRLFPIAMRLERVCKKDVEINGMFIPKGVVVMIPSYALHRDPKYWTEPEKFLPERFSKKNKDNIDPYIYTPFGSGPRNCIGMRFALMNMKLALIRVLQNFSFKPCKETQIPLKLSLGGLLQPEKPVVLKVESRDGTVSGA
Ubiquitin carboxyl-terminal hydrolase 1 (Homo sapiens), sequence (O94782 whole entry, looked up): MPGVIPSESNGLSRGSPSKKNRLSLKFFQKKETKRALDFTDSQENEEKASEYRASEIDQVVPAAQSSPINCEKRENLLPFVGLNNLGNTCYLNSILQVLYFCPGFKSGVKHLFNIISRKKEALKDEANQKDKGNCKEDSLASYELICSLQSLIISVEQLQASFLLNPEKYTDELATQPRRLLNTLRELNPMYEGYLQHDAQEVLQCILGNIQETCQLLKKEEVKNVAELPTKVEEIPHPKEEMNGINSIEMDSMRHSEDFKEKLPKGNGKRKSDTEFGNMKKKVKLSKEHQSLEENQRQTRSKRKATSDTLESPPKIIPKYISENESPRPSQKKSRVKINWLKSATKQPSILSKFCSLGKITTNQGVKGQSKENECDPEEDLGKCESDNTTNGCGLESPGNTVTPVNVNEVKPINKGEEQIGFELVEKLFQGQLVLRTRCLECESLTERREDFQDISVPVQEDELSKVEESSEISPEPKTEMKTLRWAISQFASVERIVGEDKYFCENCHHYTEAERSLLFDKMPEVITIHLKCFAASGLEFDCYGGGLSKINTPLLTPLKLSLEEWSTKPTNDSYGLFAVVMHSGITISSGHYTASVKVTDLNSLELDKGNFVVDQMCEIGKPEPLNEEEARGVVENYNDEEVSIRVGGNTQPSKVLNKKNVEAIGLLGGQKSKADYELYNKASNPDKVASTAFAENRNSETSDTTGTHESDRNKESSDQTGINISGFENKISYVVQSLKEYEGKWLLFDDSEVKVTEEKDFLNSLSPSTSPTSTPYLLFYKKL

C=CCCCN(Cc1ccccc1)S(=O)(=O)c1ccccc1Br
inactive: Potency [1] | activation [2] 1.87% [at 17.1 µM, percent relative to cAMP agonist control] | Potency [3] | activity change, negative = inhibition [4] -1.46% [at 30.8 µM] | activation [5] 12.4% [at 30.8 µM]

Cc1ccccc1C(=O)/C(C#N)=N/Nc1c(C)n(C)n(-c2ccccc2)c1=O
active: Potency [3] 67.5 µM | Potency [4] 79.4 µM
inactive: Potency [1] | Potency [2] | Potency [5]

Cc1cc2oc(=O)c3c(c2cc1OC(=O)c1ccco1)CCCC3
inactive: Potency [1] | Potency [2] | Potency [3] | Potency [4] | Potency [5]

CC1(C)OC2C(CO)OC(n3cnc4c(=O)[nH]c(N)nc43)C2O1 (centres undefined)
inactive: Potency [6] | Potency [7] | Potency [8] | Potency [9]

CCCOc1c(OC)cccc1C1CC(=O)Nc2cc(OC)c(OC)c(OC)c21 (centres undefined)
inactive: Potency [1] | Potency [2] | Potency [3] | Potency [4] | Potency [5]

CCOc1cc(C(=O)Nc2ccc3c(c2)n(C)c(=O)c(=O)n3C)cc(OCC)c1OCC
inactive: Potency [1] | Potency [2] | outcome [3] inactive [at 12.7 µM] | Potency [4] | Potency [5]
